Most compounds without a hit are left out; they make up all but 21% or so of the library.
Shiga inhibitor: Shiga toxin inhibition | Vero cells, Shiga toxin protein synthesis inhibition reporter | inhibition, % at 38.7 µM | hit rate 9.2% among 290,000; in the data active = inhibition mostly above about 28%, no sharp cut-off; inactive = mostly below about 43%; also: 0% is about no effect
Pf growth 96h: P. falciparum growth inhibition at 96 hours; P. falciparum luciferase reporter growth, 96 h; Potency, µM (doses to about 28.7 µM), inactives show top-dose activity change, negative = inhibition, actives largely listed as inhibitors; AID 504834; hit rate 6.9% among 320,000; also: potency is read from the fitted curve at half-maximal effect; % is scaled to controls: 0 for no effect and ±100 for the full control effect
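Compounds incubated with erythrocytes infected by luciferase-expressing P. falciparum (2% hematocrit, 0.05% parasitemia final) for 96 hours, 37 C in 5% CO2. Growth inhibition scored as decreased luciferase luminescence.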
HCV inh: HCV inhibition; Huh7.5.1 HCVcc-Cre infection, luciferase reporter, 44 h; Potency, µM (doses to about 41.8 µM), without a hit: at the top dose activity change, negative = inhibition, most hits filed as inhibitors; hit rate 3.4% among 340,000; AID 651820; also: potency is read from the fitted curve at half-maximal effect; % is scaled to controls: 0 for no effect and ±100 for the full control effect
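Luciferase read-out (15 sec integration) after a 15 min room-temperature substrate step quantifies HCVcc-Cre infection. Cells, 1,000 per well, had compound added 4 h post-plating, then virus at ~0.5 moi, and were cultured 44 h.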
Cycloheximide cs: counter-screen hit for Shiga toxin inhibitors, cycloheximide; AID 2314; cell reporter, cycloheximide protein synthesis inhibition counterscreen; hit rate 12% among 300,000; max response, %; in the data active = max response mostly above about 13%, no sharp cut-off; inactive = mostly below about 14%; also: read at 38.3 µM for the half of the compounds with a filed dose; 0% is about no effect
Pf growth 48h: P. falciparum growth inhibition at 48 hours (one generation) | Potency, µM (top dose mostly 28.7 µM), for inactives: at the top dose activity change, negative = inhibition, most hits filed as inhibitors | AID 504832 | hit rate 5.9% among 310,000 | P. falciparum luciferase growth in erythrocytes, 48 h; also: potency is read from the fitted curve at half-maximal effect; % is scaled to controls: 0 for no effect and ±100 for the full control effect
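Cell-based growth assay: transgenic P. falciparum expressing firefly luciferase, cultured in red cells within RPMI 1640 containing 0.5% w/v Albumax, 24 mM bicarbonate and gentamycin. A drop in luciferase activity indicates inhibition.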
HCMV antiviral: inhibitors of human cytomegalovirus; HFF cells, HCMV-luciferase reporter, 72 h; stronger effect = lower value; activity change, negative = inhibition, % at 57.5 µM; hit rate 4.5% among 410,000; in the data active = activity change below about -60%; inconclusive = no clear call, values can overlap the other calls; inactive = above about -39%; also: % is scaled to controls: 0 for no effect and ±100 for the full control effect
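Steps: HFFs plated, 16 h 37C; compounds added; HCMV-luciferase added to MOI 1 PFU/cell; 72 h 37C; OneGlo reagent, 5 min room temperature; luminescence read, normalized to controls.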
HCV confirm: confirmation of hepatitis C virus inhibitors. shares compounds with HCV inh. HCVcc-Cre infectious virus cell assay, luciferase, inhibition. Potency, µM (top dose mostly 41.8 µM), for the others: at the highest dose activity, negative = inhibition, actives largely listed as inhibitors. hit rate 78% among 640. AID 720575; also: potency is read from the fitted curve at half-maximal effect; nearly all actives have a fitted effect of over 80% in size
HCV cytotox: host cell cytotoxicity counter-screen for HCV inhibitors | shares compounds with HCV inh | HCV host cell line cytotoxicity counterscreen | Potency, µM (titrated, usually from 41.8 µM), for inactives: at the highest dose activity change, negative = cytotoxicity, usual class: inhibitors | hit rate 22% among 640;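 also: potency is read from the fitted curve at half-maximal effect; 44 h compound exposure; % is scaled to controls: 0 for no effect and ±100 for the full control effect; nearly all actives have a fitted effect of over 55% in size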
An asterisk follows results filed as active; [ ] = remark or other dose. Unless noted, calls follow the shape of the dose curve; as a rule, active = well fitted curve in the direction sought with a large enough effect; inconclusive = small, poorly fitted or top-dose-only effect, or another doubt; inactive = no such curve, though single readings can be large; an effect the other way counts as inactive or inconclusive.

What do the screens show for `Cc1cccc(NC(=O)[C@@H](CC(C)C)NC(=O)[C@@H]2Cc3ccccc3CN2)c1`?
Shiga inhibitor: 18.3; Pf growth 96h: -17.9%; HCV inh: -8.8%; Cycloheximide cs: 14.8; Pf growth 48h: inconclusive

Results for CCC(=O)NC(c1cccs1)c1cc(Cl)c2cccnc2c1O (stereo not given) ?
Shiga inhibitor: 1.9; Pf growth 96h: 11.7%; HCV inh: 3.98µM*; Cycloheximide cs: -2.5; Pf growth 48h: -19.3%; HCMV antiviral: inconclusive; HCV confirm: 7.05µM*; HCV cytotox: 11.2µM*

How did CCCCc1ccc(NC(=O)Nc2cc(C)nn2C)cc1 do in these assays?
Shiga inhibitor: -2.4; Pf growth 96h: 1.1%; HCV inh: inconclusive; Cycloheximide cs: -3.4; Pf growth 48h: -16.1%

How did CCOC(=O)Cn1c(=O)c2c(nc(N3CCOCC3)n2Cc2ccccc2)n(C)c1=O do in these assays?
HCMV antiviral: -27.3

What do the screens show for `CCc1ccc(C(CNC(=O)c2ccc3c(=O)n(-c4ccccc4F)c(=S)[nH]c3c2)N(C)C)cc1` (stereo not given)?
Shiga inhibitor: 27.2; Pf growth 96h: inconclusive; HCV inh: 5.01µM*; Cycloheximide cs: 9.1; Pf growth 48h: 13.1µM*; HCMV antiviral: inconclusive; HCV confirm: 1.41µM*; HCV cytotox: 31.5µM*

What do the screens show for `CCCCCCCCCCn1c2c(c(=N)c3c1CCC3)CCC2`?
Shiga inhibitor: -27.8; Pf growth 96h: 0.117µM*; HCV inh: 3.55µM*; Cycloheximide cs: -3.5; Pf growth 48h: 0.262µM*; HCMV antiviral: -97.5*; HCV confirm: 1.77µM*; HCV cytotox: 2.23µM*

Results for Cc1c2cnn(-c3ccccc3)c(=O)c2c(C)n1CC(=O)NCc1ccc(Cl)cc1 ?
HCMV antiviral: -25.2

Results for CCOc1ccc(NC(=O)c2cc(-c3ccc(C)c(F)c3)on2)c([N+](=O)[O-])c1 ?
HCMV antiviral: 13.2

Results for CCOc1ccc(NC(=O)CN(C)Cc2cc(=O)n3c(-c4ccccc4)csc3n2)cc1OCC ?
Shiga inhibitor: -4.6; Pf growth 96h: inconclusive; HCV inh: 6.31µM*; Cycloheximide cs: 2.3; Pf growth 48h: inconclusive; HCMV antiviral: 15.4; HCV confirm: inconclusive; HCV cytotox: 25.5%

What do the screens show for `CC(C)(C)OC(=O)C[C@H]1C/C=C\C[C@@H](CC(=O)N[C@@H](CO)Cc2ccccc2)C(=O)NC[C@@H](c2ccccc2)OC1=O`?
HCV inh: 10.2%; HCMV antiviral: -25.4

Results for C=CCNC(=S)Nc1ccc2nsnc2c1 ?
Shiga inhibitor: 11.2; Pf growth 96h: inconclusive; HCV inh: 6.0%; Cycloheximide cs: -0.4; Pf growth 48h: 18.0%; HCMV antiviral: inconclusive

How did S=c1[nH]nc(-c2ccc(Br)cc2)n1-c1ccc2c(c1)OCCO2 do in these assays?
Shiga inhibitor: 12.6; Pf growth 96h: inconclusive; HCV inh: -2.0%; Cycloheximide cs: 12.5; Pf growth 48h: inconclusive; HCMV antiviral: 7.5

What do the screens show for `CN(C)CCNC(=O)c1ccc(COc2ccc(Cl)cc2Cl)cc1`?
Shiga inhibitor: -16.4; Pf growth 96h: 34.6%; HCV inh: 7.94µM*; Cycloheximide cs: 7.7; Pf growth 48h: inconclusive; HCMV antiviral: 51.2; HCV confirm: 15.8µM*; HCV cytotox: -40.8%

Results for Cc1nc2ccc([N+](=O)[O-])cc2[nH]1 ?
Shiga inhibitor: -1.9; Pf growth 96h: 17.9%; HCV inh: 4.2%; Cycloheximide cs: 8.6; Pf growth 48h: -4.1%; HCMV antiviral: -15.4

Results for Cc1ccc(NS(=O)(=O)c2ccccc2)c(NS(=O)(=O)c2ccccc2)c1 ?
HCV inh: 14.1%; HCMV antiviral: -1.9

Results for CCC(C)N(C(=O)CSc1nnc(C)n1C)C1CCS(=O)(=O)C1 (stereo not given) ?
Pf growth 96h: -1.0%; HCV inh: 14.5%; Pf growth 48h: 8.9%; HCMV antiviral: -19.3

How did Cc1ccc(C(C)NC(=O)c2ccco2)cc1 (stereo not given) do in these assays?
Shiga inhibitor: -3.0; Pf growth 96h: -7.7%; HCV inh: 6.31µM*; Cycloheximide cs: -1.2; Pf growth 48h: -15.6%; HCMV antiviral: 12.8; HCV confirm: -24.4%; HCV cytotox: -10.2%

How did Cc1onc(-c2ccccc2Cl)c1C(=O)Nc1ccccc1C(=O)NC(C)C do in these assays?
Shiga inhibitor: -1.5; Pf growth 96h: 46.6%; HCV inh: 4.47µM*; Cycloheximide cs: -4.0; Pf growth 48h: inconclusive; HCMV antiviral: inconclusive; HCV confirm: 22.3µM*; HCV cytotox: inconclusive

Results for Cc1cccc(C)c1NC(=O)Cn1cnc2c(=O)n(C)c(=O)n(C)c21 ?
Shiga inhibitor: -9.6; Pf growth 96h: 25.7%; HCV inh: -2.8%; Cycloheximide cs: -4.9; Pf growth 48h: 6.0%; HCMV antiviral: 56.0

Results for CC(C)COC(=O)NCC12C=CC(O1)C1C(=O)N(c3ccc(Cl)cc3)C(=O)C12 (stereo not given) ?
Shiga inhibitor: 12.4; Pf growth 96h: 34.0%; HCV inh: 10.3%; Cycloheximide cs: 0.7; Pf growth 48h: -2.3%; HCMV antiviral: 2.1

Results for CN(C)S(=O)(=O)c1ccc(N2CCCC2)c(C(=O)Nc2nc3ccc(F)cc3s2)c1 ?
Shiga inhibitor: 36.5*; Pf growth 96h: 6.1%; HCV inh: 7.94µM*; Cycloheximide cs: 13.9*; Pf growth 48h: 11.0%; HCMV antiviral: 13.7; HCV confirm: inconclusive; HCV cytotox: -12.8%

What do the screens show for `COC(=O)c1cc2c(C)cc3ccc(C)cn3c-2c1C(=O)OC`?
Shiga inhibitor: -15.9; HCV inh: 3.98µM*; Cycloheximide cs: 0.5; Pf growth 48h: -2.2%; HCMV antiviral: -21.4; HCV confirm: 11.2µM*; HCV cytotox: 43.3%

What do the screens show for `O=C(Nc1cccc(C(F)(F)F)c1)C1CCN(S(=O)(=O)c2ccc(N3CCCC3=O)cc2)CC1`?
Shiga inhibitor: 9.1; Pf growth 96h: 13.1µM*; HCV inh: 6.31µM*; Cycloheximide cs: 6.3; Pf growth 48h: inconclusive; HCMV antiviral: -65.7*; HCV confirm: 8.87µM*; HCV cytotox: 14.1µM*

What do the screens show for `COc1cc2sc(C)nc2c2sccc12`?
Shiga inhibitor: 14.4; Pf growth 96h: -8.4%[5.75 µM]; HCV inh: 2.24µM*; Cycloheximide cs: -3.7; Pf growth 48h: -8.9%; HCMV antiviral: 10.8; HCV confirm: 25µM*; HCV cytotox: 42.8%

Screening data as filed in PubChem BioAssay.
